Positions count from the first letter of the chain named.
Tests used:
Assay in all cases: yeast three-hybrid, YBZ-1, SC-Leu-His + 0.5 mM 3-AT, 4 days
Details in all cases: tags: N-Gal4 AD-HA kept; label: inside an RPR1-promoter hybrid RNA with tandem MS2 sites; ssRNA
[1] = biological target: PUM1 PUF domain R7-RSG (Homo sapiens, UniProt Q14671 828-1176, S1079R;N1080S;E1083G)
Method in brief: (§1)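 Matching RNA elements and Pumilio-1 PUF domain libraries, randomized at the three base-contacting residues of every repeat, were co-expressed from a centromeric plasmid in strain YBZ-1 (LexA–MS2 coat fusion, HIS3 reporter). The repeat regions were PCR-amplified and Illumina-sequenced from cells grown four days on SC-Leu (input) or SC-Leu-His + 0.5 mM 3-AT (selection). The interaction score is the log change in variant frequency from input to selection. It is computed in log2, with a pseudocount of 1 for absent variants.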

[2] = biological target: PUM1 PUF domain R7-RSN (Homo sapiens, UniProt Q14671 828-1176, S1079R;N1080S;E1083N)
Method in brief: as §1

[3] = biological target: PUM1 PUF domain R3-SME (Homo sapiens, UniProt Q14671 828-1176, C935S;R936M;Q939E)
Method in brief: as §1

[4] = biological target: PUM1 PUF domain R2-QWW (Homo sapiens, UniProt Q14671 828-1176, N899Q;Y900W;Q903W)
Method in brief: as §1

[5] = biological target: PUM1 PUF domain R1-RIT (Homo sapiens, UniProt Q14671 828-1176, S863R;R864I;Q867T)
Method in brief: as §1

[6] = biological target: PUM1 PUF domain R1-TMR (Homo sapiens, UniProt Q14671 828-1176, S863T;R864M;Q867R)
Method in brief: as §1

[7] = biological target: PUM1 PUF domain R1-GCR (Homo sapiens, UniProt Q14671 828-1176, S863G;R864C;Q867R)
Method in brief: as §1

[8] = biological target: PUM1 PUF domain R4-DYG (Homo sapiens, UniProt Q14671 828-1176, N971D;H972Y;Q975G)
Method in brief: as §1

[9] = biological target: T1, PUM1 PUF domain R6-TFR (Homo sapiens, UniProt Q14671 828-1176, N1043T;Y1044F;Q1047R)
T1 sequence: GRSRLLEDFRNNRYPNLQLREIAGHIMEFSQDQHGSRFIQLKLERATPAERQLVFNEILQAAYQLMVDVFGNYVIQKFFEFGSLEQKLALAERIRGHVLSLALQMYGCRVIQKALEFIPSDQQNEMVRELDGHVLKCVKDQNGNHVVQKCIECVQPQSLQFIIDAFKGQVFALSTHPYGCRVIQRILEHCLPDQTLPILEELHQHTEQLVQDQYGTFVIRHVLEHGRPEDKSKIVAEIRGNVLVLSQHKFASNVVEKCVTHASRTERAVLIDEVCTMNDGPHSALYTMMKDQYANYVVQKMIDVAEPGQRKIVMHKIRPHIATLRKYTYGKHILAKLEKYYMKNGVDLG
Method in brief: as §1

[10] = biological target: PUM1 PUF domain R5-GFY (Homo sapiens, UniProt Q14671 828-1176, C1007G;R1008F;Q1011Y)
Method in brief: as §1

[11] = biological target: PUM1 PUF domain R5-FKR (Homo sapiens, UniProt Q14671 828-1176, C1007F;R1008K;Q1011R)
Method in brief: as §1

[12] = biological target: T2, PUM1 PUF domain R6-VYG (Homo sapiens, UniProt Q14671 828-1176, N1043V;Q1047G)
T2 sequence: T1 sequence with T216V, F217Y, R220G
Method in brief: as §1

[13] = biological target: PUM1 PUF domain R4-QRG (Homo sapiens, UniProt Q14671 828-1176, N971Q;H972R;Q975G)
Method in brief: as §1

[14] = biological target: T3, PUM1 PUF domain R6-FYC (Homo sapiens, UniProt Q14671 828-1176, N1043F;Q1047C)
T3 sequence: T1 sequence with T216F, F217Y, R220C
Method in brief: as §1

[15] = biological target: PUM1 PUF domain R8-LYG (Homo sapiens, UniProt Q14671 828-1176, N1122L;Q1126G)
Method in brief: as §1

[16] = biological target: PUM1 PUF domain R8-RHI (Homo sapiens, UniProt Q14671 828-1176, N1122R;Y1123H;Q1126I)
Method in brief: as §1

[17] = biological target: PUM1 PUF domain R5-RCI (Homo sapiens, UniProt Q14671 828-1176, C1007R;R1008C;Q1011I)
Method in brief: as §1

[18] = biological target: PUM1 PUF domain R5-RGP (Homo sapiens, UniProt Q14671 828-1176, C1007R;R1008G;Q1011P)
Method in brief: as §1

[19] = biological target: PUM1 PUF domain R5-KND (Homo sapiens, UniProt Q14671 828-1176, C1007K;R1008N;Q1011D)
Method in brief: as §1

[20] = biological target: PUM1 PUF domain R3-RNP (Homo sapiens, UniProt Q14671 828-1176, C935R;R936N;Q939P)
Method in brief: as §1

Question: What does the source list for “GGCUAGAACUAGUGGAUCCCCCGGCGCCCGGCGGCUCGAGCCCGGGUAAGUCUAAAUAGUCUGCAUGCCGCCGGGCGCCAUGCCUGCAGGUCGACUCUAGAAAACAUG”?
Answer: binding signal [1]: 0.33 log2 enrichment (interaction score); binding signal [2]: 1.34 log2 enrichment (interaction score)

Question: What does the source list for “GGCUAGAACUAGUGGAUCCCCCGGCGCCCGGCGGCUCGAGCCCGGGUAAGUUUAAAUAGUCUGCAUGCCGCCGGGCGCCAUGCCUGCAGGUCGACUCUAGAAAACAUG”?
Answer: binding signal [1]: 2.86 log2 enrichment (interaction score); binding signal [2]: 3.1 log2 enrichment (interaction score)

Question: For “GGCUAGAACUAGUGGAUCCCCCGGCGCCCGGCGGCUCGAGCCCGGGUAAGUGUAAGUAGUCUGCAUGCCGCCGGGCGCCAUGCCUGCAGGUCGACUCUAGAAAACAUG”, which binding signal [3] is on record?
Answer: 3.43 log2 enrichment (interaction score)

Question: Which binding signal [4] does the source give for “GGCUAGAACUAGUGGAUCCCCCGGCGCCCGGCGGCUCGAGCCCGGGUAAGUGUAAAGAGUCUGCAUGCCGCCGGGCGCCAUGCCUGCAGGUCGACUCUAGAAAACAUG” here?
Answer: 5.58 log2 enrichment (interaction score)

Question: How did the binding signal [5] turn out when “GGCUAGAACUAGUGGAUCCCCCGGCGCCCGGCGGCUCGAGCCCGGGUAAGUGUAAAUCGUCUGCAUGCCGCCGGGCGCCAUGCCUGCAGGUCGACUCUAGAAAACAUG” was run?
Answer: 5.29 log2 enrichment (interaction score)

Question: What about the binding signal [6] of the same sequence?
Answer: 2.55 log2 enrichment (interaction score)

Question: And the binding signal [7]?
Answer: 2.53 log2 enrichment (interaction score)

Question: “GGCUAGAACUAGUGGAUCCCCCGGCGCCCGGCGGCUCGAGCCCGGGUAAGUGUAAAUUGUCUGCAUGCCGCCGGGCGCCAUGCCUGCAGGUCGACUCUAGAAAACAUG” was tested. Which binding signal [7] did it give?
Answer: 1.58 log2 enrichment (interaction score)

Question: With “GGCUAGAACUAGUGGAUCCCCCGGCGCCCGGCGGCUCGAGCCCGGGUAAGUGUAUAUAGUCUGCAUGCCGCCGGGCGCCAUGCCUGCAGGUCGACUCUAGAAAACAUG” as the sequence, how does the binding signal [8] read?
Answer: 6.59 log2 enrichment (interaction score)

Question: How did the binding signal [9] turn out when “GGCUAGAACUAGUGGAUCCCCCGGCGCCCGGCGGCUCGAGCCCGGGUAAGUGCAAAUAGUCUGCAUGCCGCCGGGCGCCAUGCCUGCAGGUCGACUCUAGAAAACAUG” was run?
Answer: 5.38 log2 enrichment (interaction score)

Question: What does the source list for “GGCUAGAACUAGUGGAUCCCCCGGCGCCCGGCGGCUCGAGCCCGGGUAAGUGUUAAUAGUCUGCAUGCCGCCGGGCGCCAUGCCUGCAGGUCGACUCUAGAAAACAUG”?
Answer: binding signal [10]: 2.65 log2 enrichment (interaction score); binding signal [11]: 2.17 log2 enrichment (interaction score)

Question: Which binding signal [12] does the source give for “GGCUAGAACUAGUGGAUCCCCCGGCGCCCGGCGGCUCGAGCCCGGGUAAGUGAAAAUAGUCUGCAUGCCGCCGGGCGCCAUGCCUGCAGGUCGACUCUAGAAAACAUG” here?
Answer: 5.61 log2 enrichment (interaction score)

Question: What does the source list for “GGCUAGAACUAGUGGAUCCCCCGGCGCCCGGCGGCUCGAGCCCGGGUAAGUGUAAAUAGUCUGCAUGCCGCCGGGCGCCAUGCCUGCAGGUCGACUCUAGAAAACAUG”?
Answer: binding signal [13]: 3.75 log2 enrichment (interaction score); binding signal [14]: 3.33 log2 enrichment (interaction score); binding signal [15]: 0.62 log2 enrichment (interaction score); binding signal [10]: 3.55 log2 enrichment (interaction score); binding signal [9]: 5.59 log2 enrichment (interaction score); binding signal [12]: 1.61 log2 enrichment (interaction score); binding signal [8]: 6.38 log2 enrichment (interaction score)

Question: How did the binding signal [8] turn out when “GGCUAGAACUAGUGGAUCCCCCGGCGCCCGGCGGCUCGAGCCCGGGUAAGUGUACAUAGUCUGCAUGCCGCCGGGCGCCAUGCCUGCAGGUCGACUCUAGAAAACAUG” was run?
Answer: 5.37 log2 enrichment (interaction score)

Question: For “GGCUAGAACUAGUGGAUCCCCCGGCGCCCGGCGGCUCGAGCCCGGGUAAGCGUAAAUAGUCUGCAUGCCGCCGGGCGCCAUGCCUGCAGGUCGACUCUAGAAAACAUG”, which binding signal [15] is on record?
Answer: 2.57 log2 enrichment (interaction score)

Question: What about the binding signal [16] of the same sequence?
Answer: 5.37 log2 enrichment (interaction score)

Question: Which results are given for “GGCUAGAACUAGUGGAUCCCCCGGCGCCCGGCGGCUCGAGCCCGGGUAAGUGUCAAUAGUCUGCAUGCCGCCGGGCGCCAUGCCUGCAGGUCGACUCUAGAAAACAUG”?
Answer: binding signal [17]: 2.64 log2 enrichment (interaction score); binding signal [18]: 2.99 log2 enrichment (interaction score); binding signal [11]: 3.62 log2 enrichment (interaction score); binding signal [19]: 3.62 log2 enrichment (interaction score)

Question: How did the binding signal [20] turn out when “GGCUAGAACUAGUGGAUCCCCCGGCGCCCGGCGGCUCGAGCCCGGGUAAGUGUAAUUAGUCUGCAUGCCGCCGGGCGCCAUGCCUGCAGGUCGACUCUAGAAAACAUG” was run?
Answer: 4.2 log2 enrichment (interaction score)
